# Source: PubChem BioAssay (NCI)
# The panel holds about 83,000 compounds, 20% with a hit somewhere; the sample as a whole holds those more often.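 Assay: single dose, 48 h. Readout: percent growth (0 = no net growth; negative = cell death). Active: <10.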 A number with no mark means an inactive call. Active and inactive are the calls of the source.
# Experiments:
# Experiment in all cases: NCI-60 one-dose screen, 48 h (100 = growth as untreated, 0 = no growth, -100 = all killed)
# Conditions in all cases: 10 µM unless noted
# NCI-H23 lung = test system: NCI-H23 lung
# NCI-H322M lung = test system: NCI-H322M lung
# HOP-62 NSCLC = test system: HOP-62 NSCLC
# NCI-H460 lung = test system: NCI-H460 lung
# HOP-92 NSCLC = test system: HOP-92 NSCLC
# NCI-H522 lung = test system: NCI-H522 lung
# A549/ATCC NSCLC = test system: A549/ATCC NSCLC
# 786-0 renal = test system: 786-0 renal
# COLO 205 colon = test system: COLO 205 colon
# DU-145 prostate = test system: DU-145 prostate
# K-562 leukemia = test system: K-562 leukemia
# MALME-3M melanoma = test system: MALME-3M melanoma
# MDA-MB-231 breast = test system: MDA-MB-231 breast
# SF-268 CNS = test system: SF-268 CNS
# SF-295 CNS = test system: SF-295 CNS
# SF-539 CNS = test system: SF-539 CNS
# M14 melanoma = test system: M14 melanoma
# RXF 393 renal = test system: RXF 393 renal
# UACC-257 melanoma = test system: UACC-257 melanoma
Compound,growth (NCI-H23 lung),growth (NCI-H322M lung),growth (HOP-62 NSCLC),growth (NCI-H460 lung),growth (HOP-92 NSCLC),growth (NCI-H522 lung),growth (A549/ATCC NSCLC),growth (786-0 renal),growth (COLO 205 colon),growth (DU-145 prostate),growth (K-562 leukemia),growth (MALME-3M melanoma),growth (MDA-MB-231 breast),growth (SF-268 CNS),growth (SF-295 CNS),growth (SF-539 CNS),growth (M14 melanoma),growth (RXF 393 renal),growth (UACC-257 melanoma)
CC(N)C(Cc1ccc(Cl)cc1)c1ccc(Cl)cc1 (stereo not drawn),92.8%,83.4%,56%,66%,21.5%,-18.1% (active),42.1%,57.1%,-81.2% (active),61%,0.46% (active),80.3%,35.5%,62.6%,84.9%,80.8%,47.6%,–,–
Cc1cnc(NC(=O)Nc2cc(Br)c(C)cc2OC[C@@H]2CNCCO2)cn1,15%,34.3%,12.5%,4.27% (active),35%,-16.4% (active),17.5%,2.83% (active),3.34% (active),24%,-42.2% (active),-48.1% (active),22.2%,33.6%,4.01% (active),-75.8% (active),-84.5% (active),-14.8% (active),-76.8% (active)
Cn1ccnc1C(=O)/C=C/c1ccc(CC(=O)Nc2ccc(C(F)(F)F)cc2)cc1,19.4%,6.96% (active),-33.7% (active),-0.126% (active),38.3%,-3.98% (active),6.44% (active),1.74% (active),5.87% (active),7.72% (active),6.29% (active),77.5%,8.95% (active),16.4%,7.9% (active),-36.8% (active),21.3%,-1.43% (active),77.9%
CO[C@H](C(=O)N[C@@H](CCCCNC(=O)OCc1ccccc1)C(=O)OC(C)(C)C)[C@@H]1Cc2cc3cc(OC4CC(OC5CC(O)C(O)C(C)O5)C(O)C(C)O4)c(C)c(O)c3c(O)c2C(=O)[C@H]1OC1CC(OC2CC(OC3CC(C)(O)C(O)C(C)O3)C(O)C(C)O2)C(O)C(C)O1 (stereo partly drawn),-42.6% (active),20.2%,-15% (active),-17.6% (active),-82.6% (active),-16% (active),-25.7% (active),-89.8% (active),-20.7% (active),26.5%,5.35% (active),-69.4% (active),-71.8% (active),-61.5% (active),-89.5% (active),-32% (active),-69.8% (active),-85.9% (active),-5.47% (active)
O=C(NOCCO)c1ccc2cncn2c1Nc1ccc(I)cc1F,18.8%,24.1%,35.7%,74.7%,-19.6% (active),60.4%,25.4%,81.6%,6.84% (active),64.6%,38.2%,1.32% (active),31.6%,74.5%,91.9%,66.2%,5.3% (active),-6.5% (active),-20.7% (active)
COC(=O)[C@]12CC[C@@H](C)[C@H](C)[C@@H]1C1=CC[C@@H]3[C@@]4(C)C(C#N)=CC(C)=C4CC[C@@]3(C)[C@]1(C)CC2,78.2%,108%,113%,89.3%,91.7%,78.1%,92.2%,93%,86.1%,99.3%,84.5%,87.5%,85.4%,85.3%,85.4%,91.8%,77.2%,–,–
CC(=O)C1CC(C)CCC1C(C)C (stereo not drawn),78.7%,102%,107%,98.4%,47.4%,82.8%,106%,105%,122%,111%,77%,126%,80.2%,105%,120%,102%,103%,107%,111%
Cc1cnc(Nc2ccc(OCCN3CCCC3)cc2)nc1Nc1cccc(S(=O)(=O)NC(C)(C)C)c1,15.8%,28%,-8.87% (active),10.4%,-72.1% (active),-46.4% (active),-53.6% (active),-84.8% (active),-67.6% (active),17.6%,1.89% (active),-34.1% (active),6.69% (active),-10.9% (active),15.5%,-83.2% (active),-48% (active),-86.7% (active),-78.9% (active)
